The text below walks through data of paper PMC7862700, “An all-to-all approach to the identification of sequence-specific readers for epigenetic DNA modifications on cytosine”.

What all share (test): DAPPL (digital affinity profiling via proximity ligation, sequencing); 10 mM Tris-HCl pH 7.5, 50 mM NaCl, 1 mM DTT, 4% glycerol, room temperature, 30 min; GST-TFs on glutathione beads, 16-mer random dsDNA library, 0.1% formaldehyde crosslink after washing; high values mean tight binding
One assay deals with T1, FEV (Homo sapiens, UniProt Q99581 1-238).
T1 sequence: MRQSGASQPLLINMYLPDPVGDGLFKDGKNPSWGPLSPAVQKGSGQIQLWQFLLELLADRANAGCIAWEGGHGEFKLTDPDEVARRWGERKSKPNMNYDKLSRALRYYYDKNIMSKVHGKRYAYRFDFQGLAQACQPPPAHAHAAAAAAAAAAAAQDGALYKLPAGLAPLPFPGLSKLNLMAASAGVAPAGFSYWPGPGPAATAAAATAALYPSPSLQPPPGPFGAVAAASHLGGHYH
Particulars: protein: recombinant; tags: N-terminal GST; dsDNA, one strand shown. In outline:
(§1)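 Binding signal is each hexamer's read frequency for a factor divided by its frequency in the tag-only sample. The factors were GST-fused human transcription factors from yeast, captured on glutathione beads, DNA-barcoded and pooled with that sample. Pools were incubated with 200 nmole of a random double-stranded 16-mer DNA library in Tris/NaCl/DTT/glycerol buffer at room temperature for 30 min, then washed, crosslinked with 0.1% formaldehyde, proximity-ligated with BsaI/T4 ligase (1 h, 37 °C), PCR-amplified and sequenced on an Illumina NextSeq500.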

The target of a further assay is ETV5 (Homo sapiens, UniProt P41161 1-510). To be noted: protein: recombinant; tags: N-terminal GST; dsDNA, one strand shown. The method, boiled down: as §1
ETV5, sequence (P41161 whole entry): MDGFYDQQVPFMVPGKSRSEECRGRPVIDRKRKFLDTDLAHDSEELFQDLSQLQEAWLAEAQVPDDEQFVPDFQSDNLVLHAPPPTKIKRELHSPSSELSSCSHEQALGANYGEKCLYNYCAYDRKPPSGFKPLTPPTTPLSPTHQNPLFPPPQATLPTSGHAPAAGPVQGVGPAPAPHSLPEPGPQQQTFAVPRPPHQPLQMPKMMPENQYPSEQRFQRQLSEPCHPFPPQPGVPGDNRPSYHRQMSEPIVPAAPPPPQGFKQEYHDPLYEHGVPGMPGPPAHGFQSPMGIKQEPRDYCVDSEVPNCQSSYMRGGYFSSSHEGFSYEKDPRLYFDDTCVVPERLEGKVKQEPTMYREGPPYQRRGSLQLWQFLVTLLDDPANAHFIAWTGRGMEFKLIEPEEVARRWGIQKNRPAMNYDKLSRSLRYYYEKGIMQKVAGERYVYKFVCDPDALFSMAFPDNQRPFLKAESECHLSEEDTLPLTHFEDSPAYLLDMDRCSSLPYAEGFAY
Another assay concerns the target HSF1 (Homo sapiens, UniProt Q00613 1-529). Particulars: protein: recombinant; tags: N-terminal GST; chain copies: 3; dsDNA, one strand shown. The method, boiled down: as §1
A further assay deals with T2, SPIC (Homo sapiens, UniProt Q8N5J4 1-248).
T2 sequence: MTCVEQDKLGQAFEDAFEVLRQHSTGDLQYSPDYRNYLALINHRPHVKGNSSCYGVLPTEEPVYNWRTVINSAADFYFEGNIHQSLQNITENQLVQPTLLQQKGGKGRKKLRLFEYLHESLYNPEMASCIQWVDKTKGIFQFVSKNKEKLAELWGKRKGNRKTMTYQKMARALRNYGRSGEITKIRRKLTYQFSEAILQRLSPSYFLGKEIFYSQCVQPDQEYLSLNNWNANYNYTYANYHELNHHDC
To be noted: protein: recombinant; tags: N-terminal GST; dsDNA, one strand shown. The method, boiled down:
as §1

A further assay concerns the target ELF4 (Homo sapiens, UniProt Q99607 1-663). To be noted: protein: recombinant; tags: N-terminal GST; dsDNA, one strand shown. In outline: as §1
The target in the next assay is T3, ELK4 (Homo sapiens, UniProt P28324-2 1-405).
T3 sequence: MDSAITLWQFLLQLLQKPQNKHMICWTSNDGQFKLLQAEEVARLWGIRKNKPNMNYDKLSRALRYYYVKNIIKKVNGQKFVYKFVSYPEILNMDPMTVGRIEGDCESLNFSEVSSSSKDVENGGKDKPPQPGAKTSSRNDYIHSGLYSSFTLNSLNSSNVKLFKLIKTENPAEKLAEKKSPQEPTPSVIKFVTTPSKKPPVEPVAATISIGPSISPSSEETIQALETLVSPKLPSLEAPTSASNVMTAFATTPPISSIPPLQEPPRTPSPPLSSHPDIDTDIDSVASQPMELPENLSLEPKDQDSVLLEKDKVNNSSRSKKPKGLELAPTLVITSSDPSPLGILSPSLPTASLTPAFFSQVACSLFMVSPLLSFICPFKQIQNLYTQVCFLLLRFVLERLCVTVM
Particulars: protein: recombinant; tags: N-terminal GST; dsDNA, one strand shown. In outline:
as §1

A further assay has as its target T4, ETV2 (Homo sapiens, UniProt O00321 1-342).
T4 sequence: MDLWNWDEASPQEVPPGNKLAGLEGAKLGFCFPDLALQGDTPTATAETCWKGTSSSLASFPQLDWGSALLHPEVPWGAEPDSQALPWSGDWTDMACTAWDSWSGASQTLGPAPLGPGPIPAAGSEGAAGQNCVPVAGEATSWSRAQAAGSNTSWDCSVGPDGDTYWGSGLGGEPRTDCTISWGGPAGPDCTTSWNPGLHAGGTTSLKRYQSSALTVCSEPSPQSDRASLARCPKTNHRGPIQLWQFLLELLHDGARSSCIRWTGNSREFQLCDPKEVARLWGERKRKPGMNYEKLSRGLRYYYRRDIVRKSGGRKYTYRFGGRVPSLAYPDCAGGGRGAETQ
Particulars: protein: recombinant; tags: N-terminal GST; dsDNA, one strand shown. The method, boiled down:
as §1

The next assay has as its target T5, ELF3 (Homo sapiens, UniProt P78545 1-371).
T5 sequence: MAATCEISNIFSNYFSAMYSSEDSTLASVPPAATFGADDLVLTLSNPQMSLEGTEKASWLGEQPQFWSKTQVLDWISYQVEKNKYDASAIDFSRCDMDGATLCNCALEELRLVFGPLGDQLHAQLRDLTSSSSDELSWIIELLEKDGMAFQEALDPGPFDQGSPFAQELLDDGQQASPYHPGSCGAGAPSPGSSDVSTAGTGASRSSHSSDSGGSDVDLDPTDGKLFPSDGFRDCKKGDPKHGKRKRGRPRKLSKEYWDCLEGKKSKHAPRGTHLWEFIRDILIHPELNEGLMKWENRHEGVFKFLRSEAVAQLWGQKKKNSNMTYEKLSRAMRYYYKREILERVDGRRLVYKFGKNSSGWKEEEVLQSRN
To be noted: protein: recombinant; tags: N-terminal GST; dsDNA, one strand shown. The method, boiled down:
as §1

For a further assay, the target named is CRX (Homo sapiens, UniProt O43186 1-299). Particulars: protein: recombinant; tags: N-terminal GST; dsDNA, one strand shown. In outline: as §1
CRX, sequence (O43186 whole entry): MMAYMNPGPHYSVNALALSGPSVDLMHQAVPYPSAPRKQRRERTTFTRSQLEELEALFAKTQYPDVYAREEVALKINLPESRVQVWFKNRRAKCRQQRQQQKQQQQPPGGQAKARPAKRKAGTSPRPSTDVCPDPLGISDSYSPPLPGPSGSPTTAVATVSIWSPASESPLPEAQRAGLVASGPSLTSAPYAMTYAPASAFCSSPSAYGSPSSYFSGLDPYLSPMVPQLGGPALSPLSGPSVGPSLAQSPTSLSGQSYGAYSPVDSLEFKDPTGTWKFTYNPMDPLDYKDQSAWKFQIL
Another assay has as its target ETV1 (Homo sapiens, UniProt P50549 1-477). Particulars: protein: recombinant; tags: N-terminal GST; dsDNA, one strand shown. In outline: as §1
For the next assay, the target named is T6, ERF (Homo sapiens, UniProt P50548 1-548).
T6 sequence: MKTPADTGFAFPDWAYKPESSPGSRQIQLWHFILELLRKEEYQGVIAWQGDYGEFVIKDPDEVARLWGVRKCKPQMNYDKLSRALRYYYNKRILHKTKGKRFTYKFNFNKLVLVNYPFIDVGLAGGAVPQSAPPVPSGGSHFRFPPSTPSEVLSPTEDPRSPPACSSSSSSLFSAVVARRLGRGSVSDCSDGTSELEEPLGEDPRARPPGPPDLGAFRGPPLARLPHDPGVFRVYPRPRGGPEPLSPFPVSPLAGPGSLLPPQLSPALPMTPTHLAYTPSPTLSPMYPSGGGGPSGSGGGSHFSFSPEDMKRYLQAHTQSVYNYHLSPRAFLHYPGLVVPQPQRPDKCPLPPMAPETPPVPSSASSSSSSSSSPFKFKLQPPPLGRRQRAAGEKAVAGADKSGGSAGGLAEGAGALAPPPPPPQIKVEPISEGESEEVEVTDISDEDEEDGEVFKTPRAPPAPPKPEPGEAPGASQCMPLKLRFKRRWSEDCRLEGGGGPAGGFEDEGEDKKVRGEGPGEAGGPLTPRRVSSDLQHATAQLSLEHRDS
To be noted: protein: recombinant; tags: N-terminal GST; dsDNA, one strand shown. The method, boiled down:
as §1

In the next assay the target is T7, ETV3L (Homo sapiens, UniProt Q6ZN32 1-361).
T7 sequence: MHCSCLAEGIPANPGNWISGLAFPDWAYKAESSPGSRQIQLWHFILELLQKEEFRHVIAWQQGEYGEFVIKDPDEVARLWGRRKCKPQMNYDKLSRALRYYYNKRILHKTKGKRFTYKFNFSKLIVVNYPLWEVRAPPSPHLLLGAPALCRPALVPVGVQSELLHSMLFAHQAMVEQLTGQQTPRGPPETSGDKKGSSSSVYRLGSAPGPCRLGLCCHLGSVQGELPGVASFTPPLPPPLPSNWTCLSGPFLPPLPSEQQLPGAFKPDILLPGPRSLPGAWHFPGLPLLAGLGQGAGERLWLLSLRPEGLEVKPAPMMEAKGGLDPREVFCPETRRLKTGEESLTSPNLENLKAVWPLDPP
To be noted: protein: recombinant; tags: N-terminal GST; dsDNA, one strand shown. The method, boiled down:
as §1

In the next assay the target is T8, ETS2 (Homo sapiens, UniProt P15036 1-469).
T8 sequence: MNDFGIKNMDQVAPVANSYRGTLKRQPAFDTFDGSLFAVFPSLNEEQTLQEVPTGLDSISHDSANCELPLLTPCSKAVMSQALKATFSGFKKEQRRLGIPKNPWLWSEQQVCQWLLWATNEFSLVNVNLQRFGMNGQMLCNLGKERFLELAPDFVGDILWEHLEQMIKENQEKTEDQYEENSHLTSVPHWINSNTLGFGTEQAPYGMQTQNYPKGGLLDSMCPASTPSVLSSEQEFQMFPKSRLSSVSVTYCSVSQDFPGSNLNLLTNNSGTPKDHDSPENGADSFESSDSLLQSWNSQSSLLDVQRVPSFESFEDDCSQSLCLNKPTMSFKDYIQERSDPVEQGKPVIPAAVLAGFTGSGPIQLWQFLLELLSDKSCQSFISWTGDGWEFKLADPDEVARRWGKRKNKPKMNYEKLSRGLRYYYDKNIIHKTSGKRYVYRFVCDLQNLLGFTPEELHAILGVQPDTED
To be noted: protein: recombinant; tags: N-terminal GST; dsDNA, one strand shown. The method, boiled down:
as §1

The target of another assay is T9, SPDEF (Homo sapiens, UniProt O95238 1-335).
T9 sequence: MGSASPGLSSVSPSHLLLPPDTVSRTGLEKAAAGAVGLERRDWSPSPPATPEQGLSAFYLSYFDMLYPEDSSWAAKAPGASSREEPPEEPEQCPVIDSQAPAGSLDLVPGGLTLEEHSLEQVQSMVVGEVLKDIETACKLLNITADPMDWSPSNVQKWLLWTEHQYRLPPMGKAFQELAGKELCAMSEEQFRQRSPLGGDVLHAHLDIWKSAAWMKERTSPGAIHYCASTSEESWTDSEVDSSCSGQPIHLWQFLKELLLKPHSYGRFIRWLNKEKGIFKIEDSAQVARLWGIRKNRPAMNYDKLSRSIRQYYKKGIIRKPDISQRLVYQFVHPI
To be noted: protein: recombinant; tags: N-terminal GST; dsDNA, one strand shown. The method, boiled down: as §1

A further assay has as its target T10, ETV7 (Homo sapiens, UniProt Q9Y603 1-341).
T10 sequence: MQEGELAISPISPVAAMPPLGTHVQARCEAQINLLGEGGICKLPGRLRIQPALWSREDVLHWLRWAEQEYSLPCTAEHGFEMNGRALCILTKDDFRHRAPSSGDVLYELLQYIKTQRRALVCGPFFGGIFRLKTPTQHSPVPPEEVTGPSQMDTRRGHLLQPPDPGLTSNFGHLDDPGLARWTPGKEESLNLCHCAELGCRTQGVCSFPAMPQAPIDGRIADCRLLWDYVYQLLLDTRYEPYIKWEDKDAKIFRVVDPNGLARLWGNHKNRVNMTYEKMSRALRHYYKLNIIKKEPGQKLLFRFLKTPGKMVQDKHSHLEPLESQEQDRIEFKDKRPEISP
To be noted: protein: recombinant; tags: N-terminal GST; dsDNA, one strand shown. The method, boiled down: as §1

A further assay concerns the target T11, ELF5 (Homo sapiens, UniProt Q9UKW6-2 1-255).
T11 sequence: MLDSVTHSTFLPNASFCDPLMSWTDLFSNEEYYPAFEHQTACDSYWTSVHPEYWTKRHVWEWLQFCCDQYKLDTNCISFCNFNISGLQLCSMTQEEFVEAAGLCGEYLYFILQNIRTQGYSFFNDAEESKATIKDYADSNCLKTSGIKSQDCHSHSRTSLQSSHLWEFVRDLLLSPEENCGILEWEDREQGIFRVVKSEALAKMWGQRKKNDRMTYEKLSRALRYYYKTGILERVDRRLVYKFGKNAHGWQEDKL
To be noted: protein: recombinant; tags: N-terminal GST; dsDNA, one strand shown. The method, boiled down: as §1

A further assay deals with T12, ETV3 (Homo sapiens, UniProt P41162-2 1-143).
T12 sequence: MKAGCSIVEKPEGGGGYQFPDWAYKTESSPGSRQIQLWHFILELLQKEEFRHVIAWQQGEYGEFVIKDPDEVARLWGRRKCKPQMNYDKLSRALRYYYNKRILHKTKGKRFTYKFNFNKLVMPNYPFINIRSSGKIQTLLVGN
To be noted: protein: recombinant; tags: N-terminal GST; dsDNA, one strand shown. In outline: as §1

The target in another assay is ETV6 (Homo sapiens, UniProt P41212 1-452). To be noted: protein: recombinant; tags: N-terminal GST; dsDNA, one strand shown. In outline: as §1
ETV6, sequence (P41212 whole entry): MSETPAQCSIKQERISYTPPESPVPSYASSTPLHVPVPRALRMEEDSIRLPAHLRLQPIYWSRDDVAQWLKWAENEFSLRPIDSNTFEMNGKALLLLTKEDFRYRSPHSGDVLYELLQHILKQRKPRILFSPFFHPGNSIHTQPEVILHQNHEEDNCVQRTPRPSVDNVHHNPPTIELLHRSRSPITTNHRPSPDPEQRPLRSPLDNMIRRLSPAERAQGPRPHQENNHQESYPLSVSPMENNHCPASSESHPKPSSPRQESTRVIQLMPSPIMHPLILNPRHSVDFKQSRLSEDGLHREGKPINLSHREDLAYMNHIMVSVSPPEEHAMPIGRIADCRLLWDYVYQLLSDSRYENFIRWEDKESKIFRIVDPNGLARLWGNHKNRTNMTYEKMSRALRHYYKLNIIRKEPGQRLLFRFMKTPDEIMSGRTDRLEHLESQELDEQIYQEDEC

HSF1, sequence (Q00613 whole entry): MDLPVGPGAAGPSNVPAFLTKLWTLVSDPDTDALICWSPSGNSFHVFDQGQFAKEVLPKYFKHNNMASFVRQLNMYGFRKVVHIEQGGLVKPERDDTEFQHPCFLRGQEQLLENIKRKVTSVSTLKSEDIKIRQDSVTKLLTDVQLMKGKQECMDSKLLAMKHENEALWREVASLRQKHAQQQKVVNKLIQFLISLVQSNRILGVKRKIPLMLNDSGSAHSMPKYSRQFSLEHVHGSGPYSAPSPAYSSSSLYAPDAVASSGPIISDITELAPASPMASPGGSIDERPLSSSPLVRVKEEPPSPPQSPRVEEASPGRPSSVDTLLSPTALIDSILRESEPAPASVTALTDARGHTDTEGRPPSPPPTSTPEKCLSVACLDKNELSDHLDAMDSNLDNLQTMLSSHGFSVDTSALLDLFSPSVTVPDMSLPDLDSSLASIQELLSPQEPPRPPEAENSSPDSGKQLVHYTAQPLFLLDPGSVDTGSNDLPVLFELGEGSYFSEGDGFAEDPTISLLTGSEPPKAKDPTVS
ELF4, sequence (Q99607 whole entry): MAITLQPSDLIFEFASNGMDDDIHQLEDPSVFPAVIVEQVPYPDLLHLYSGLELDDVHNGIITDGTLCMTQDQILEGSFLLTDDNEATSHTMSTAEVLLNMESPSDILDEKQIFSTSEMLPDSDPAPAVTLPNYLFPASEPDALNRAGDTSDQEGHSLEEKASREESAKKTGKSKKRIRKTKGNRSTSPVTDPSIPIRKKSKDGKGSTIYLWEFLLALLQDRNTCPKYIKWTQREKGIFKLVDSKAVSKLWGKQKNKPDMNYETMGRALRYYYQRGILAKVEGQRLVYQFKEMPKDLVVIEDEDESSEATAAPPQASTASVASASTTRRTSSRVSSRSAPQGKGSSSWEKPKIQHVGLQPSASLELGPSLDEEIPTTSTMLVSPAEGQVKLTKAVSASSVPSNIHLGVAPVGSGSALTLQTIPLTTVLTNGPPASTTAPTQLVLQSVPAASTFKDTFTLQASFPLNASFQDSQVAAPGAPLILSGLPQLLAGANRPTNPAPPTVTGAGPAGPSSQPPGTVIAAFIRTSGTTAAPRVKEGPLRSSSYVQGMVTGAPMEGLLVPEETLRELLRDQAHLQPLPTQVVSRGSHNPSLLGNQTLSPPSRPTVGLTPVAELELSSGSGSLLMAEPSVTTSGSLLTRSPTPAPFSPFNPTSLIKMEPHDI
ETV1, sequence (P50549 whole entry): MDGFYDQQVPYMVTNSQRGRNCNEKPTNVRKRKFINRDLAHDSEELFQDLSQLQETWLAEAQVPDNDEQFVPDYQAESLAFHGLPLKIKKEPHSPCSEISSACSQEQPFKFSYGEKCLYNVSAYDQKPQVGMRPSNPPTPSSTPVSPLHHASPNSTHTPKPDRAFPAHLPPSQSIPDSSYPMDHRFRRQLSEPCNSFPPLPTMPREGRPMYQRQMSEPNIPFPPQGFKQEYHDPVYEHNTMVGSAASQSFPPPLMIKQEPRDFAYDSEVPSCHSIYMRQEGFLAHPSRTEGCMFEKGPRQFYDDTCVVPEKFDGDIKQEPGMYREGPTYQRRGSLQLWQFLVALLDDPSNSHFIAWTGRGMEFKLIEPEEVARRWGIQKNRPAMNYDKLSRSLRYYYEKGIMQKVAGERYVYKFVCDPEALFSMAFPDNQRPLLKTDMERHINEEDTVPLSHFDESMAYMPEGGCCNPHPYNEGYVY

Take TACGCT: the binding signal was 1.32 fold enrichment (6-mer frequency, TF over GST control) in the assay with FEV; 1.3 fold enrichment (6-mer frequency, TF over GST control) in the assay with ETV5; 1.28 fold enrichment (6-mer frequency, TF over GST control) with HSF1; 1.21 fold enrichment (6-mer frequency, TF over GST control) in the assay with SPIC; 1.39 fold enrichment (6-mer frequency, TF over GST control) in the assay with ELF4; 1.26 fold enrichment (6-mer frequency, TF over GST control) with ELK4. The binding signal with ETV2 is 1.23 fold enrichment (6-mer frequency, TF over GST control); with ELF3 it was 1.29 fold enrichment (6-mer frequency, TF over GST control); in the assay with CRX, 1.48 fold enrichment (6-mer frequency, TF over GST control); with ETV1, 1.25 fold enrichment (6-mer frequency, TF over GST control); in the assay with ERF, 1.4 fold enrichment (6-mer frequency, TF over GST control); with ETV3L, 1.27 fold enrichment (6-mer frequency, TF over GST control). Also, the binding signal was 1.22 fold enrichment (6-mer frequency, TF over GST control) in the assay with ETS2; 1.32 fold enrichment (6-mer frequency, TF over GST control) in the assay with SPDEF; 1.31 fold enrichment (6-mer frequency, TF over GST control) in the assay with ETV7; 1.24 fold enrichment (6-mer frequency, TF over GST control) with ELF5; 1.42 fold enrichment (6-mer frequency, TF over GST control) with ETV3; 1.28 fold enrichment (6-mer frequency, TF over GST control) with ETV6.
